Assay [1] addresses Rap guanine nucleotide exchange factor 3 (Homo sapiens) (UniProt O95398). Nature of the assay: Confirmatory qHTS for antagonist of cAMP-regulated guanine nucleotide exchange factor 3 (EPAC1) (AID 1645880). Also: nearly all actives have a fitted effect of over 55% in size. Also: potency is read from the fitted curve at half-maximal effect. The essentials: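 Released BODIPY-GDP fluoresces less than Rap1-bound BODIPY-GDP; the signal is followed at 480/540 nm at 5-min intervals over 30 min, after 5 min at room temperature. Reactions contain 100 nM EPAC1, 250 nM RAP1B-BODIPY-GDP and 50 uM GDP; results are normalized to ATA and DMSO.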
Background: qHTS replaces the single test concentration by a dilution series.

For assay [2] the target is unchanged. Put plainly: Confirmatory qHTS for agonist of cAMP-regulated guanine nucleotide exchange factor 3 (EPAC1) (AID 1645881). Also: nearly all actives have a fitted effect of over 75% in size. Also: potency is read from the fitted curve at half-maximal effect.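 As to activation: EPAC1 catalysed release of BODIPY-GDP from Rap1B seen as fluorescence loss; 100% = effect of cAMP agonist control.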
The target of assay [3] is Rap guanine nucleotide exchange factor 4 (Homo sapiens) (UniProt Q8WZA2). Nature of the assay: Confirmatory qHTS for agonist of cAMP-regulated guanine nucleotide exchange factor 4 (EPAC2) (AID 1645884).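 Also: nucleotide exchange releases bodipy-GDP from Rap1 and this lowers its fluorescence; nearly all actives have a fitted effect of over 65% in size.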 Also: potency is read from the fitted curve at half-maximal effect. As to activation: % is scaled to controls: 0 for no effect and ±100 for the full control effect.
Assay [4] has the same target. Put plainly: Confirmatory qHTS for antagonist of cAMP-regulated guanine nucleotide exchange factor 4 (EPAC2) (AID 1645885). Also: nearly all actives have a fitted effect of over 25% in size. Also: potency is read from the fitted curve at half-maximal effect. As to activity change, negative = inhibition: % is scaled to controls: 0 for no effect and ±100 for the full control effect.
Assay [5] has as its target Rap guanine nucleotide exchange factor 3 (Homo sapiens) (UniProt O95398). Nature of the assay: Counterscreen qHTS for antagonist of cAMP-regulated guanine nucleotide exchange factor 3 (EPAC1) (AID 1645888). Also: % of control where 0% means no effect. The essentials:
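Rap1B-BODIPY-GDP 250 nM + GDP 50 uM; cpds 7-pt, final 9.74 nM–152 uM (activator mode) or from 7.32 nM upwards (inhibitor mode); RT; FI 480/540 nm at 5 and 30 min, then ± cAMP, reread.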
On the technique in general: Counterscreens check selectivity or assay interference.

Results filed as inconclusive are left out. Values without a mark were called inactive. Activity calls are given as the source filed them. Calls follow the shape of the dose curve; as a rule, active = well fitted curve in the direction sought with a large enough effect; inconclusive = small, poorly fitted or top-dose-only effect, or another doubt; inactive = no such curve, though single readings can be large; an effect the other way counts as inactive or inconclusive.

Chain of Rap guanine nucleotide exchange factor 4 (Homo sapiens) (Q8WZA2 whole entry, looked up): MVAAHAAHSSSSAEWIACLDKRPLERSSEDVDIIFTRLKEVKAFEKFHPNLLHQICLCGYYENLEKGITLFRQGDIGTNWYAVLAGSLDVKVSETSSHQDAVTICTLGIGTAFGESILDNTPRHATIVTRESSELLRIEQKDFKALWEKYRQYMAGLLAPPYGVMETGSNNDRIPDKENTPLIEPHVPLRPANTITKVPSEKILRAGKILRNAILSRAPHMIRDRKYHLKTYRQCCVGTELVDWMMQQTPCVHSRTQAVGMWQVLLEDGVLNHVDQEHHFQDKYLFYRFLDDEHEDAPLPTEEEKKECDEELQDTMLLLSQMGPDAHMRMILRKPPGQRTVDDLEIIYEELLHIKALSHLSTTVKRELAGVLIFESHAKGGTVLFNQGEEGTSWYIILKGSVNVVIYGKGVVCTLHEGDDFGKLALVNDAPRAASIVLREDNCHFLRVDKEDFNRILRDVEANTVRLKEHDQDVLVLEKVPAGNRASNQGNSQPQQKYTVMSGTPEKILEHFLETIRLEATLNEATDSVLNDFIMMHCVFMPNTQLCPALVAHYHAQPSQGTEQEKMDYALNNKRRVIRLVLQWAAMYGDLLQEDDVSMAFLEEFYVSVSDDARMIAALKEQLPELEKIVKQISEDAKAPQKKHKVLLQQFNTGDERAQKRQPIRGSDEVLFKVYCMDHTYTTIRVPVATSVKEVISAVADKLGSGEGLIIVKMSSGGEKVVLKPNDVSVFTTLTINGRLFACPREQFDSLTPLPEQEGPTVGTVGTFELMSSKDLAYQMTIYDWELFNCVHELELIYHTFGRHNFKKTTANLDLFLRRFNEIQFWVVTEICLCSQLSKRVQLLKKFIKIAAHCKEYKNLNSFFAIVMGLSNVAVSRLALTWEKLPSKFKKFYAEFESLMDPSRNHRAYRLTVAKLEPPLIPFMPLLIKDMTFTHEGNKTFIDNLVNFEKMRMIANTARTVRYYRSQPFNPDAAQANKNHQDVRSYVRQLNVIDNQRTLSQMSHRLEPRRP
Chain of Rap guanine nucleotide exchange factor 3 (Homo sapiens) (O95398 whole entry, looked up): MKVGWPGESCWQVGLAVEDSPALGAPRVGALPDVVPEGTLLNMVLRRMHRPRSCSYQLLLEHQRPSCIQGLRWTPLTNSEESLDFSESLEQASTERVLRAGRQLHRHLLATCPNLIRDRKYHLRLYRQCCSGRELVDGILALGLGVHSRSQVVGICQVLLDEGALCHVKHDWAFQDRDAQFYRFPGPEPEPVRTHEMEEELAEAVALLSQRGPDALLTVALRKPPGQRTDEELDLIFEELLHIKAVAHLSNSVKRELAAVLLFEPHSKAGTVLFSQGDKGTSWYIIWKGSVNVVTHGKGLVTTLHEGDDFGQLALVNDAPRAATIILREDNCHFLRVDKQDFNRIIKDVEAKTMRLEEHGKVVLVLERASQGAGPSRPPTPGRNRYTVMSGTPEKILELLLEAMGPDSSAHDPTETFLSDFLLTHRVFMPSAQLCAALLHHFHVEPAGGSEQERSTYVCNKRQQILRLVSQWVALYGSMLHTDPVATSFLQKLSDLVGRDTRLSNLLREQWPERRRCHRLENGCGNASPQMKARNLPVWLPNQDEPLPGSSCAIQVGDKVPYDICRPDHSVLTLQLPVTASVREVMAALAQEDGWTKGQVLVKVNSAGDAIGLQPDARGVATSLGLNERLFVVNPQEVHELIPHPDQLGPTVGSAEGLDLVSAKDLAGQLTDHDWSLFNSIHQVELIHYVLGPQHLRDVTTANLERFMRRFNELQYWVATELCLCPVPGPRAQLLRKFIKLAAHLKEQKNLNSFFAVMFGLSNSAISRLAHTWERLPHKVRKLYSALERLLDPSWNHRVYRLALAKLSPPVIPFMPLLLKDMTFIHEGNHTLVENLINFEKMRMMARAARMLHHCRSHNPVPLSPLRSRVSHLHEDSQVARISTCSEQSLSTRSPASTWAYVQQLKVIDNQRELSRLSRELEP

Turning to `O=C(O)CCn1cc(/C=C2\NC(=S)N(c3ccccc3)C2=O)c(-c2ccc(Br)cc2)n1`, the Potency entry in assay [1], in assay [2], in assay [3], in assay [4] and in assay [5] was “inactive” throughout.

On to `CN(C)C(CNS(=O)(=O)c1ccc(Cl)cc1)c1cccnc1` (stereo not given), for which the Potency entry in assay [1], in assay [2], in assay [3], in assay [4] and in assay [5] was “inactive” throughout.

In the case of `O=C(NCc1ccco1)c1c[nH]c2ccc(S(=O)(=O)N3CCOCC3)cc2c1=O`, the Potency result in assay [1], in assay [2] and in assay [4] was “inactive” each time. In addition, the activation in assay [3] was 7.59% [at 17.1 µM, percent relative to cAMP agonist control]. The activity change, negative = inhibition in assay [5] is 1.66% [at 30.8 µM].

`CCCCOc1ccccc1NC(=O)Cn1c(-c2cncs2)nc2ccccc21`: the Potency result in assay [1], in assay [2], in assay [3], in assay [4] and in assay [5] was “inactive” throughout.

Turning to `Cc1ccc(C(=O)OCC(=O)Nc2sccc2C(N)=O)cc1NC(=O)c1ccco1`, the Potency in assay [1] was 26.9 µM (active). Moreover, the Potency entry in assay [2], in assay [3], in assay [4] and in assay [5] was “inactive” in each case.

On to `COc1ccc(OC)c(N=Cc2c(O)c3ccccc3oc2=O)c1`, for which the Potency result in assay [1], in assay [4] and in assay [5] was “inactive” each time. Also, the values for the Potency in assay [2] and in assay [3] were 112 µM (active) and 89.1 µM (active), respectively.

In the case of `O=[N+]([O-])c1cc2ccccc2c(O)c1O`, the Potency in assay [1] was 31.6 µM (active). In addition, the Potency result in assay [2] and in assay [4] was “inactive” in each case. Further, the activation in assay [3] was 8.01% [at 17.1 µM, percent relative to cAMP agonist control]. The activity change, negative = inhibition in assay [5] is 9.83% [at 30.8 µM].

As for `Cc1occc1-c1nnc(SCC(=O)Nc2c(F)cccc2F)n1C`, the Potency entry in assay [1], in assay [2], in assay [3], in assay [4] and in assay [5] was “inactive” each time.

`CNC(=O)c1c(NC(=O)C2=COCCO2)sc(C)c1C`: the Potency entry in assay [1], in assay [2], in assay [3], in assay [4] and in assay [5] was “inactive” throughout.

As for `COc1cc(NC(=S)NCCC(c2ccccc2)c2ccccc2)cc(OC)c1`, the Potency result in assay [1], in assay [2] and in assay [4] was “inactive” in each case. The activation in assay [3] was 6.66% [at 17.1 µM, percent relative to cAMP agonist control]. For the same compound, the activity change, negative = inhibition in assay [5] is 11% [at 30.8 µM].

As for `CC(C)CN(C(=O)CC1OC(=O)c2ccccc21)c1c(N)n(Cc2ccccc2)c(=O)[nH]c1=O` (stereo not given), the Potency entry in assay [1], in assay [2], in assay [3], in assay [4] and in assay [5] was “inactive” each time.

For the compound `COc1cc(Nc2nc(SCc3cccc(Cl)c3)nc3ccccc23)cc(OC)c1`, the Potency entry in assay [1], in assay [2], in assay [3] and in assay [5] was “inactive” throughout. Moreover, the Potency in assay [4] is 0.151 µM (active).

Turning to `Cc1ccc2c(c1)c1c3n2CCN(C(=O)C2CC2)C3CCC1` (stereo not given), the Potency entry in assay [1], in assay [2], in assay [3] and in assay [5] was “inactive” throughout. The Potency in assay [4] is 75.7 µM (active).

`COc1ccc2oc(C)c(C(=O)c3ccc(C)cc3)c2c1`: the Potency result in assay [1], in assay [2] and in assay [4] was “inactive” throughout. The activation in assay [3] was 14.7% [at 17.1 µM, percent relative to cAMP agonist control]. Moreover, the activity change, negative = inhibition in assay [5] is -20.6% [at 30.8 µM].

As for `Cc1ccc(C(=O)Nc2ccccc2Oc2ccccc2)o1`, the Potency result in assay [1], in assay [2] and in assay [4] was “inactive” throughout. In addition, the activation in assay [3] is 4.96% [at 17.1 µM, percent relative to cAMP agonist control]. Moreover, in assay [5], the activity change, negative = inhibition is 1.6% [at 30.8 µM].

Regarding `CC(C)c1nc(SCC(=O)N2CCCc3ccccc32)c2c(=O)n(C)c(=O)n(C)c2n1`, the Potency result in assay [1], in assay [2], in assay [3], in assay [4] and in assay [5] was “inactive” each time.

On to `Cc1cccc(-n2nc(C)c(C(=O)Nc3cc(C)ccc3C)c2-n2cccc2)c1`, for which the Potency result in assay [1], in assay [2], in assay [3], in assay [4] and in assay [5] was “inactive” throughout.

Regarding `CCCCN1C(=O)C(CC(=O)NC2CCCCC2)CC(C(=O)N2CCCCCC2)=C1C` (stereo not given), the Potency result in assay [1], in assay [2] and in assay [4] was “inactive” each time. In addition, the activation in assay [3] was 8.48% [at 17.1 µM, percent relative to cAMP agonist control]. Moreover, the activity change, negative = inhibition in assay [5] was -2.29% [at 30.8 µM].

Take `COc1ccc(C)cc1NC(=O)CSc1nc(=O)n(Cc2ccco2)c2c1CCC2`: the Potency in assay [1] was 84.9 µM (active). The Potency result in assay [2], in assay [3], in assay [4] and in assay [5] was “inactive” throughout.

`Cc1ccc(-n2c(SCC(=O)N/N=C/c3ccccc3C(=O)O)nnc2-c2ccc(Cl)cc2)cc1`: the Potency result in assay [1], in assay [2], in assay [3], in assay [4] and in assay [5] was “inactive” throughout.

Consider `COc1ccc(N2CCN(C(=O)COC(=O)c3ccc(C)o3)CC2)cc1`, for which the Potency entry in assay [1], in assay [2] and in assay [4] was “inactive” in each case. In addition, in assay [3], the activation was 5.39% [at 17.1 µM, percent relative to cAMP agonist control]. The activity change, negative = inhibition in assay [5] is -20% [at 30.8 µM].

As to `CC(C)(C)n1cnc2cc(NCc3ccccc3Cl)ccc21`, the Potency in assay [1] was 84.9 µM (active). In addition, the Potency entry in assay [2], in assay [3], in assay [4] and in assay [5] was “inactive” throughout.

Take `CC(=O)Nc1cccc(NC(=O)CSc2nc(=O)n(CCN3CCOCC3)c3c2CCCC3)c1`: the Potency result in assay [1], in assay [2], in assay [3], in assay [4] and in assay [5] was “inactive” each time.
